Shown are actives, neighbours in structure and some others; about 9.2% of the full set was active somewhere.
HTT cytoprotect – qHTS Multiplex Assay to Identify Dual Action Probes in a Cell Model of Huntington: Cytoprotection (ATP) | PC12 HTT-Q103 induced, cytoprotection, ATP luminescence, 40 h | Potency, µM (top dose mostly 56.4 µM), for the others: cytoprotection (ATP increase), hits mostly activators | AID 1471, 2008 | 0.14% of 230,000 active; active = well fitted curve in the direction sought with a large enough effect; inconclusive = small, poorly fitted or top-dose-only effect, or another doubt; inactive = no such curve, though single readings can be large; an effect the other way counts as inactive or inconclusive; also: % of control where 0% means no effect; nearly all actives have a fitted effect of over 45% in size
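Huntington model: PC12 line, ecdysone-inducible HTTQ103 exon1–GFP, tebufenozide 100 nM. Test articles in a dose series. Endpoint luminescence from cellular ATP.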
ALDH1A1 block – qHTS Assay for Inhibitors of Aldehyde Dehydrogenase 1 (ALDH1A1); Aldehyde dehydrogenase 1A1 (Homo sapiens), P00352; Purified ALDH1A1, NADH fluorescence, propionaldehyde substrate; Potency, µM (titrated, usually from 75.3 µM), inactives show at the top dose activity, negative = inhibition, usual class: inhibitors; 7.3% of 220,000 active; AID 1030, 2008;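 also: plate controls were no enzyme wells and a reference inhibitor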
Target sequence (P00352 whole entry, looked up): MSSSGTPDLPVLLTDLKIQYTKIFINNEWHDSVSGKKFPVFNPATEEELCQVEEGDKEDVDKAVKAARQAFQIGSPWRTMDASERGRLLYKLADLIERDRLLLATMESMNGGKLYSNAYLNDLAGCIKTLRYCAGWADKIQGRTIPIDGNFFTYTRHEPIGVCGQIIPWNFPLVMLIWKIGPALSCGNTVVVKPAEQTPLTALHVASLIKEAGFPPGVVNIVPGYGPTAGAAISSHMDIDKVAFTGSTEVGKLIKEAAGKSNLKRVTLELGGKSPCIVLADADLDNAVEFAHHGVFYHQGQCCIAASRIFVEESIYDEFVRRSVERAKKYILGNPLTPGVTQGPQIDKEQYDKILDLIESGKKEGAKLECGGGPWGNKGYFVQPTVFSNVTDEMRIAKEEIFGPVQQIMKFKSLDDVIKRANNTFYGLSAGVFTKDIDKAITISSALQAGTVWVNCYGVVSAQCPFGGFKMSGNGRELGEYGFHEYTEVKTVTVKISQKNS
Lamin A splicing – qHTS Assay for Modulators of Lamin A Splicing; HeLa LMNA splicing GFP/RFP minigene ratio, 48 h; Potency, µM (top dose mostly 46.1 µM), without a hit: at the highest dose ratio change, negative = inhibition, hits mostly inhibitors; 0.01% of 200,000 active; active = well fitted inhibition curve with a large enough effect in the signal ratio, with a control signal flat, not every such curve was filed as active; inconclusive = small, poorly fitted or top-dose-only effect, or effect the other way, or a change in a side signal; the % refers to the signal ratio; also: % is scaled to controls: 0 for no effect and ±100 for the full control effect
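S3 HeLa cells stably expressing lamin A-EGFP splicing minigene plus DsRed2, 600 cells/well, 48 h compound exposure at 37C. Laser-scanning cytometry; analysed as GFP (500-530 nm)/RFP (575-640 nm) total intensity ratio; 0.5% DMSO vehicle.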
HPGD inh – qHTS Assay for Inhibitors of HPGD (15-Hydroxyprostaglandin Dehydrogenase). Potency, µM, for the others: top-dose activity change, negative = inhibition, most hits filed as inhibitors. 4.3% of 150,000 active. purified HPGD, NADH fluorescence kinetic, PGE2 substrate. AID 894, 2007; also: % is scaled to controls: 0 for no effect and ±100 for the full control effect
Target sequence (P15428 whole entry, looked up): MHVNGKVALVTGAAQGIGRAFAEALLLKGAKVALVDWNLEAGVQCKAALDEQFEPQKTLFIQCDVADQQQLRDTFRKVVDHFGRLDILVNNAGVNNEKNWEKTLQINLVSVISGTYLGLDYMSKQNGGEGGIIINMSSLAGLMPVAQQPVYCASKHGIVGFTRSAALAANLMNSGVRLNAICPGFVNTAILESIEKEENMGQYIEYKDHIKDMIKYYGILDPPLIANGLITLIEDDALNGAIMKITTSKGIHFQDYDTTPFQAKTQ
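NADH formation kinetics: reaction with 30 uM PGE2 and 1 mM NAD+ (final), 20 nM enzyme, Tris-HCl pH 8 with Tween 20, after 15 min compound preincubation at room temperature. Fluorescence change, last versus first of five reads.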
KDM4E inh – qHTS Assay for Inhibitors of Human Jumonji Domain Containing 2E (JMJD2E). Lysine-specific demethylase 4E (Homo sapiens), B2RXH2. JMJD2E catalytic domain, FDH-coupled NADH fluorescence (FDH is formaldehyde dehydrogenase). Potency, µM (titrated, usually from 57.1 µM), inactives show at the top dose activity change, negative = inhibition, usual class: inhibitors. 1.6% of 230,000 active. AID 2147, 2009;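 also: 0% = wells with enzyme and -100% = buffer wells without enzyme; nearly all actives have a fitted effect of over 50% in size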
HTT aggregate – qHTS Multiplex Assay to Identify Dual Action Probes in a Cell Model of Huntington: Aggregate Formation (GFP); PC12 HttQ103-GFP aggregates, Acumen cytometry, 40 h; Potency, µM (titrated, usually from 46.1 µM), without a hit: at the top dose activity change, negative = inhibition, hits mostly inhibitors; 1.1% of 220,000 active; AID 1688, 2009; active = well fitted curve in the direction sought with a large enough effect; inconclusive = small, poorly fitted or top-dose-only effect, or another doubt; inactive = no such curve, though single readings can be large; an effect the other way counts as inactive or inconclusive; also: % is scaled to controls: 0 for no effect and ±100 for the full control effect; nearly all actives have a fitted effect of over 60% in size
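PC12/HTTQ103-GFP, ecdysone-inducible; teb 100 nM; cpd qHTS titration; GFP aggregates read on laser cytometer, Ex 488/Em 500-530 nm.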
Starred values were filed as active, the others as inactive; [ ] = remark or other dose. Unless noted, calls follow the shape of the dose curve; as a rule, active = well fitted inhibition curve with a large enough effect (not every such curve was filed as active); inconclusive = small, poorly fitted or top-dose-only effect, or another doubt; inactive = no such curve, though single readings can be large or run the other way. Potency is read from the fitted curve at half-maximal effect.

How did COc1ccc(OC)c(/C=N/NC(=O)CSc2cc(C)nc3c(OC)cccc23)c1 do in these assays?
HTT cytoprotect: 23.0%[10 µM]; ALDH1A1 block: inconclusive; Lamin A splicing: 29.5%[46 µM]; KDM4E inh: inconclusive; HTT aggregate: 6.5%[9.22 µM]

How did O=C(Cn1cncn1)N/N=C/c1ccccc1O do in these assays?
HTT cytoprotect: 10.9%[10 µM]; KDM4E inh: inconclusive; HTT aggregate: -18.6%[9.22 µM]

Results for O=C(O)Cc1sc(N/N=C\c2ccccc2)nc1-c1ccccc1 ?
HTT cytoprotect: -3.0%[10 µM]; ALDH1A1 block: 1.12µM*; Lamin A splicing: inconclusive; HPGD inh: inconclusive; KDM4E inh: 4.9%; HTT aggregate: -13.7%

What do the screens show for `Cc1cnnn1-c1ccc(C(=O)CCl)cc1`?
HTT cytoprotect: -15.1%; ALDH1A1 block: 0.891µM*; Lamin A splicing: 8.9%; HPGD inh: inconclusive; KDM4E inh: -9.4%; HTT aggregate: 1.9%

What do the screens show for `O=C(CC(c1ccccc1)c1cc(Br)ccc1O)N1CCCC1` (centres undefined)?
HTT cytoprotect: -24.0%; ALDH1A1 block: -13.6%; KDM4E inh: -0.5%; HTT aggregate: 1.7%

How did Cc1ccc(NC(=O)COc2cccc3ccc(C)nc23)c(Br)c1 do in these assays?
ALDH1A1 block: inconclusive; Lamin A splicing: -8.2%; HPGD inh: 11.2µM*; KDM4E inh: -5.6%; HTT aggregate: 6.1%

What do the screens show for `CCSc1ccccc1C(=O)Nc1ccc(S(=O)(=O)NC(C)=O)cc1`?
HTT cytoprotect: 3.5%[10 µM]; ALDH1A1 block: inconclusive; KDM4E inh: 2.1%; HTT aggregate: 21.7%[9.22 µM]

How did O=C(/C=C\c1ccc(-c2cccc([N+](=O)[O-])c2)o1)N1CCOCC1 do in these assays?
HTT cytoprotect: 2.6%[10 µM]; ALDH1A1 block: inconclusive; Lamin A splicing: inconclusive; KDM4E inh: 15.8µM*; HTT aggregate: 1.1%[9.22 µM]

How did O=C1NN(c2ccccc2)C(=O)/C1=C\c1ccccc1OCC(=O)N1CCOCC1 do in these assays?
HTT cytoprotect: 22.4%; ALDH1A1 block: inconclusive; Lamin A splicing: 10.0%; HPGD inh: 15.8µM*; KDM4E inh: -4.5%; HTT aggregate: 13.0%

What do the screens show for `COc1ccc(S(=O)(=O)Nc2nc3ccccc3nc2Nc2ccc3c(c2)OCO3)cc1`?
HTT cytoprotect: -4.4%[1.9 µM]; ALDH1A1 block: inconclusive; Lamin A splicing: -8.2%; HPGD inh: -11.9%; KDM4E inh: -0.1%; HTT aggregate: -17.9%

How did Cc1[nH]n(-c2ccccc2)c(=O)c1/C=N/NC(=O)COc1ccccc1[N+](=O)[O-] do in these assays?
HTT cytoprotect: -13.1%[10 µM]; ALDH1A1 block: 4.2%; Lamin A splicing: inconclusive; HPGD inh: -11.2%; KDM4E inh: -10.5%; HTT aggregate: inconclusive

Results for Cc1nc2c(C(=O)NCCCN(CC(C)C)CC(C)C)cnn2c(C)c1Cc1c(F)cccc1Cl ?
Lamin A splicing: -7.4%[46 µM]

Results for CC(C)CN1CCC2(CC1)CCN(C(=O)c1cccn1C)CC2 ?
HTT cytoprotect: -14.5%; ALDH1A1 block: 6.9%; HPGD inh: -6.1%

What do the screens show for `Cc1cc(OC(=O)CNC(=O)OC(C)(C)C)c2c(C)cc(=O)oc2c1`?
HTT cytoprotect: -0.3%; ALDH1A1 block: 15.8µM*; Lamin A splicing: inconclusive; HPGD inh: 17.8µM*; KDM4E inh: -5.4%; HTT aggregate: -7.0%

What do the screens show for `O=C(NN1CCOCC1)c1cccc(COc2cccc(Br)c2)c1`?
HTT cytoprotect: 9.6%[10 µM]; ALDH1A1 block: 8.0%; Lamin A splicing: -4.2%[46 µM]; KDM4E inh: -1.1%; HTT aggregate: -19.7%

What do the screens show for `CC(=O)Nc1c(I)c(C(=O)O)c(I)c(N(C)C(C)=O)c1I`?
HTT cytoprotect: 2.3%; HTT aggregate: 9.2%

What do the screens show for `O=C(O)/C=C/c1cn(-c2ncc(C(F)(F)F)cc2Cl)c2ccccc12`?
HTT cytoprotect: -23.2%; ALDH1A1 block: -14.9%; Lamin A splicing: 13.3%; HPGD inh: 2µM*; KDM4E inh: 3.6%; HTT aggregate: -5.6%

What do the screens show for `Cc1cc([N+](=O)[O-])nn1Cc1ccc(C(=O)N/N=C/c2ccc(N(C)C)cc2)cc1`?
HTT cytoprotect: 8.7%[10 µM]; KDM4E inh: -13.0%; HTT aggregate: -3.3%[9.22 µM]

How did Clc1ccccc1Cn1nnc2c(N3CCOCC3)nc(C3CC3)nc21 do in these assays?
HTT cytoprotect: -7.2%; ALDH1A1 block: 20µM*; Lamin A splicing: 1.1%; HPGD inh: -14.0%; KDM4E inh: inconclusive; HTT aggregate: -23.9%

How did Cc1c(F)cccc1NS(=O)(=O)c1ccc2c(c1)NC(=O)CO2 do in these assays?
HTT cytoprotect: -20.0%; ALDH1A1 block: 9.6%; KDM4E inh: -1.3%; HTT aggregate: -28.9%

What do the screens show for `C[C@@H](C(=O)Nc1ccc2ccccc2c1)[C@H]1C[C@]1(C)[C@H](NC(=O)OCc1ccccc1)c1ccccc1`?
HTT cytoprotect: -2.8%; ALDH1A1 block: 12.6µM*; Lamin A splicing: inconclusive; HPGD inh: -23.5%; KDM4E inh: -4.2%; HTT aggregate: -25.8%

How did Cc1ccc(CNS(=O)(=O)c2ccc(C(C)(C)C)cc2)n1C do in these assays?
HTT cytoprotect: 10.5%; ALDH1A1 block: 8.91µM*; Lamin A splicing: 8.1%; HPGD inh: -11.0%; KDM4E inh: -14.4%; HTT aggregate: inconclusive

What do the screens show for `CC(C)COC(=S)Nc1ccccc1`?
HTT cytoprotect: 6.2%; ALDH1A1 block: 25.1µM*; Lamin A splicing: 7.9%; HPGD inh: 11.2µM*; KDM4E inh: -4.1%; HTT aggregate: -2.3%[9.22 µM]

How did O=C1N=C(N2CCC(Cc3ccccc3)CC2)S/C1=C/c1cn[nH]c1-c1ccccc1 do in these assays?
HTT cytoprotect: -18.3%; ALDH1A1 block: -8.1%; Lamin A splicing: 6.9%; HPGD inh: 25.1µM*; KDM4E inh: -2.7%; HTT aggregate: -4.8%
